From PubChem BioAssay AID1159580 (chemical genetic matrix, 2015)
“And” between values parts separate entries of the source, which are not always exact repeats. Equal entries are not always repeated. Among all 5,500 compounds or so, about 2,000 (36%) were called active. Not shown: some 18% with an inconclusive outcome. No stated cut-off is given here; in the data, active means normalized growth mostly below about 0.91 (no sharp cut-off); inconclusive means no clear call, values can overlap the other calls; inactive means mostly above about 0.92. The list shows a part of the results.

Experiment: chemical genetic growth profiling, strain panel (AID 1159580);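 further: tested at 20 µM; growth read once vehicle control cultures reached saturation at 30 °C; 1 = growth at the plate median or of vehicle wells; lower values mean less growth of the strain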
Settings: S. cerevisiae deletion strains, growth OD

Measured: normalized growth

CC(C)NC[C@H](O)COc1cccc2ccccc12
inactive: locus YAL021C, strain ccr4, hits give low values 0.985 | locus YAL026C, strain drs2, hits give low values 1 | locus YAL030W, strain snc1, hits give low values 0.986 | locus YBL061C, strain skt5, hits give low values 0.984 | locus YBR009C, strain hhf1, hits give low values 0.98 | locus YBR021W, strain FUR4, hits give low values 0.997 | locus YBR023C, strain chs3, hits give low values 0.99 | locus YBR171W, strain sec66, hits give low values 0.989 | locus YBR229C, strain ROT2, hits give low values 1.01 | locus YBR231C, strain swc5, hits give low values 0.989 | locus YBR279W, strain paf1, hits give low values 0.99 | locus YCL011C, strain gbp2, hits give low values 0.993 | locus YCL016C, strain dcc1, hits give low values 0.991 | locus YCL029C, strain bik1, hits give low values 1.02 | locus YCL061C, strain MRC1, hits give low values 0.994 | locus YCL069W, strain vba3, hits give low values 0.993 | locus YCR088W, strain abp1, hits give low values 0.991 | locus YDL005C, strain med2, hits give low values 0.981 | locus YDL035C, strain GPR1, hits give low values 0.993 | locus YDL040C, strain nat1, hits give low values 0.992 | locus YDL074C, strain BRE1, hits give low values 1.02 | locus YDL101C, strain DUN1, hits give low values 1.01 | locus YDL134C, strain PPH21, hits give low values 0.979 | locus YDL185W, strain tfp1, hits give low values 1.03 | locus YDL192W, strain arf1, hits give low values 1.02 | locus YDR001C, strain nth1, hits give low values 0.991 | locus YDR069C, strain doa4, hits give low values 1 | locus YDR101C, strain arx1, hits give low values 1 | locus YDR137W, strain rgp1, hits give low values 1 | locus YDR159W, strain sac3, hits give low values 0.976 | locus YDR162C, strain NBP2, hits give low values 1 | locus YDR195W, strain ref2 0.962 | locus YDR297W, strain sur2, hits give low values 1.01 | locus YDR318W, strain mcm21, hits give low values 1.02 | locus YDR334W, strain swr1, hits give low values 0.999 | locus YDR335W, strain msn5, hits give low values 0.991 | locus YDR388W, hits give low values 1.02 | locus YDR392W, strain spt3, hits give low values 0.943 | locus YDR502C, strain sam2, hits give low values 1 | locus YEL003W, strain gim4, hits give low values 1 | locus YEL037C, strain rad23, hits give low values 1.02 | locus YEL061C, strain CIN8 (second series), hits give low values 0.993 | locus YEL061C, strain CIN8, hits give low values 1.01 | locus YER015W, strain faa2, hits give low values 0.969 | locus YER016W, strain bim1, hits give low values 0.986 | locus YER110C, hits give low values 1.02 | locus YER111C, strain swi4, hits give low values 0.986 | locus YER155C, strain BEM2 (second series), hits give low values 0.98 | locus YER155C, strain BEM2, hits give low values 1.01 | locus YER167W, strain BCK2, hits give low values 1 | locus YFR010W, strain ubp6, hits give low values 1.01 | locus YGL078C, strain dbp3, hits give low values 1.01 | locus YGL086W, strain mad1, hits give low values 0.994 | locus YGL167C, strain pmr1, hits give low values 0.982 | locus YGL173C, strain kem1, hits give low values 0.993 | locus YGL227W, strain vid30, hits give low values 0.992 | locus YGL240W, strain doc1, hits give low values 0.977 | locus YGL248W, strain PDE1, hits give low values 1.01 | locus YGL253W, strain hxk2, hits give low values 1 | locus YGR078C, strain PAC10, hits give low values 1.01 | locus YGR135W, strain pre9, hits give low values 1.02 | locus YGR252W, strain gcn5, hits give low values 0.992 | locus YHR013C, strain ard1, hits give low values 0.953 | locus YHR027C, strain rpn1, hits give low values 0.988 | locus YHR030C, strain SLT2, hits give low values 1.01 and 1.06 | locus YHR079C, strain IRE1 (second series), hits give low values 1.02 | locus YHR079C, strain IRE1, hits give low values 1.08 | locus YHR094C, strain hxt1, hits give low values 1.02 | locus YHR129C, strain ARP1, hits give low values 1.01 | locus YHR142W, strain chs7, hits give low values 1.01 | locus YHR200W, strain rpn10, hits give low values 1.02 | locus YIL066C, strain RNR3, hits give low values 1.01 | locus YIL073C, strain SPO22, hits give low values 1.04 | locus YIL125W, strain kgd1, hits give low values 1.02 | locus YIR030C, strain dcg1, hits give low values 1.03 | locus YJL092W, strain hpr5, hits give low values 0.993 | locus YJL095W, strain BCK1 (second series), hits give low values 0.987 | locus YJL095W, strain BCK1, hits give low values 1.01 and 1.02 | locus YJL115W, strain asf1, hits give low values 0.987 | locus YJL129C, strain trk1, hits give low values 1.01 | locus YJL134W, strain LCB3, hits give low values 1.01 | locus YJL154C, strain vps35, hits give low values 0.992 | locus YJL164C, strain tpk1, hits give low values 0.989 | locus YJL166W, strain qcr8, hits give low values 0.983 | locus YJL168C, strain set2, hits give low values 1.02 | locus YJL187C, strain SWE1 (second series), hits give low values 1.01 | locus YJL187C, strain SWE1, hits give low values 0.984 | locus YJR043C, strain POL32, hits give low values 1.01
